Among the data in the supplement of paper PMC4723716 are viability index values, retold here.

One experiment relates to Plasmodium falciparum NF54 gametocytes. In words: viability index relative to DMSO control (fraction); higher = less gametocyte killing. Particulars: gametocyte stage: Stage II viability index; 12.5 µM; incubation time: 72 h. An outline of the steps: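 In 384-well plates, compound at 12.5 µM was incubated for 72 hr at 37°C under low oxygen with P. falciparum NF54 gametocytes of each stage (I–V) at 0.50% gametocytemia and 1.25% hematocrit in 40 µl of serum-containing medium. Staining used 5 µl of 5 µM MitoTracker Red CMXRos for 20 min, then 5 µl was moved into 40 µl of 500 nM dye in serum-free medium and imaged after 30 min. Dividing the gametocyte particle count by the plate mean of solvent-only wells gave the viability index.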
In turn, `COc1ccc(C=C2SC(Nc3ccc(F)cc3)=NC2=O)c(OC)c1` registered a viability index of 0.669.

`COc1ccc(C(O)(CCC(C)C)C(CN2CCOCC2)c2ccc(Cl)cc2)cc1` (stereo not given) had a viability index of 0.843.

On to `COc1ccc(-c2cc3c(nn2)-c2ccccc2C3=O)cc1`, for which the viability index came out at 0.675.

Take `CCOc1cc(Cl)c(C(C)NC(=O)c2ccccc2)cc1OCC` (stereo not given): the viability index was determined as 0.781.

In turn, `O=C1C2=C(Nc3ccccc3SC2c2ccccc2)c2ccccc21` (stereo not given) showed a viability index of 0.794.

As to `COc1ccccc1CNC(=O)C1c2ccccc2C(=O)N(CC(C)C)C1c1cccs1` (stereo not given), the viability index is 0.807.

For the molecule `O=C(CCc1ccccc1)c1ccccc1OCC(O)CN1CCCCC1` (stereo not given), the viability index amounted to 0.0616.

`CCCCCCn1c(=N)n(CC(O)COc2cccc(C)c2)c2ccccc21` (stereo not given) gave a viability index of 0.0425.

With `COc1ccc(-c2nc(NC(=O)CS(=O)(=O)c3ccc(F)cc3)sc2C)cc1`, the viability index turned out to be 0.564.

As for `Oc1c2c(nc3cc(-c4ccccc4)nn13)CCCC2`, the viability index turned out to be 0.786.

Take `COc1ccc(Nc2cc(C)nc(NCc3ccccc3)n2)cc1`: the viability index is 0.319.

`Cc1ccc(Nc2nc(NCCO)c3ccccc3n2)cc1C` gave a viability index of 0.32.

`O=C(NC1CCCC1)c1ccc(N2CCC(NCc3cccc(C(F)(F)F)c3)CC2)cc1` showed a viability index of 0.573.

The molecule `Cc1sc2ncnc(Sc3nc4ccccc4[nH]3)c2c1C` came in with a viability index of 0.0135.

In turn, `Cc1ccc(Nc2nc(N)c3ccccc3n2)cc1Cl` showed a viability index of 0.49.

Take `Clc1ccc2c(N3CCCC3)ccnc2c1`: the viability index is 0.491.

`CCc1ccc(CNCC(O)c2ccccc2)cc1` (stereo not given): the viability index amounted to 0.177.

`O=C(Nc1ccc(Cl)cc1C(=O)Nc1ccncc1)c1ccc(Cl)cc1Cl` returned a viability index of 0.589.

`COc1ccc(C(=O)NC(c2ccc(Cl)cc2Cl)c2cc(Cl)c3cccnc3c2O)cc1` (stereo not given) returned a viability index of 0.0341.

`CCCCNCC(O)(c1ccc(Cl)cc1)c1ccc(Cl)cc1`: the viability index is 0.0541.

`COc1ccc(C2NCCc3c2[nH]c2ccccc32)cc1CN1CCN(c2ccc(F)cc2)CC1` (stereo not given) showed a viability index of 0.0183.

The same experiment, now with this note: gametocyte stage: Stage III viability index; 12.5 µM; incubation time: 72 h.
On to `COc1ccc(CCn2c(=N)c(C(=O)NCc3cccnc3)cc3c(=O)n4cccc(C)c4nc32)cc1`, for which the viability index turned out to be 0.917.

`CCOc1cc2c(cc1OCC)C(c1cc(Cl)ccc1O)NCC2` (stereo not given) displayed a viability index of 0.488.

Molecule `CCC(=O)Nc1nnc(Cc2ccc(OC)c(OC)c2)s1` showed a viability index of 0.901.

Molecule `CC1=C(CC(=O)c2cccc([N+](=O)[O-])c2)C(=O)c2ccccc2C1=O` had a viability index of 0.0706.

Molecule `Cc1cc(N(C)C)nc(Nc2ccc(NC(=O)Nc3ccccc3)cc2)n1` registered a viability index of 0.138.

In turn, `O=C(Nc1nc(-c2ccccn2)cs1)c1ccccc1Br` had a viability index of 0.147.

`FC(F)(F)c1ccc(Nc2nnnc3ccccc23)cc1` returned a viability index of 0.921.

In turn, `COc1ccc(-c2cc3c(SCC(=O)Nc4cc(C(F)(F)F)ccc4Cl)nccn3n2)cc1` displayed a viability index of 1.06.

As to `COc1ccc(C(=O)NC(c2ccccc2Cl)c2cc(Cl)c3cccnc3c2O)cc1` (stereo not given), the viability index stood at 0.167.

In turn, `COc1ccc2c(c1OC)C(=O)N1c3ccccc3N=C(c3ccc(C)cc3)CC21` (stereo not given) showed a viability index of 0.951.

Molecule `Cc1ccc(C)c(-c2csc(Nc3ccc(C)c(C)c3)n2)c1` showed a viability index of 0.82.

Molecule `COc1ccc(C2N(C)c3ccccc3N2C)cc1` displayed a viability index of 1.01.

In turn, `CCOC(=O)C1=C(c2ccccc2)N=c2sc(=Cc3cc(C)n(-c4ccc(F)cc4)c3C)c(=O)n2C1c1cccc(OC)c1OC` (stereo not given) came in with a viability index of 0.996.

`COc1ccc(C(=O)C2CC2c2ccc(Cl)cc2)cc1` (stereo not given) registered a viability index of 1.03.

`Cc1ccc(CSCc2ccc(C(=O)NC3CC3)o2)cc1` displayed a viability index of 1.07.

`CCOc1ccc2c(c1)CN(Cc1ccc(Cl)cc1)CO2` registered a viability index of 0.452.

`CCOc1ccccc1NC(=O)CN1CCN(C(=O)c2ccco2)CC1` displayed a viability index of 1.07.

Consider `COc1cc2cc(C(=O)Nc3ccccc3)c(N)nc2cc1OC`, for which the viability index is 0.727.

In turn, `COc1ccc(C=C2SC(Nc3ccc(F)cc3)=NC2=O)c(OC)c1` came in with a viability index of 0.676.

For the molecule `COc1ccc(C(O)(CCC(C)C)C(CN2CCOCC2)c2ccc(Cl)cc2)cc1` (stereo not given), the viability index came out at 1.12.

On to `COc1ccc(-c2cc3c(nn2)-c2ccccc2C3=O)cc1`, for which the viability index turned out to be 0.735.

For the molecule `CCOc1cc(Cl)c(C(C)NC(=O)c2ccccc2)cc1OCC` (stereo not given), the viability index is 0.819.

`O=C1C2=C(Nc3ccccc3SC2c2ccccc2)c2ccccc21` (stereo not given) registered a viability index of 0.742.

For the molecule `COc1ccccc1CNC(=O)C1c2ccccc2C(=O)N(CC(C)C)C1c1cccs1` (stereo not given), the viability index worked out at 1.01.

In turn, `O=C(CCc1ccccc1)c1ccccc1OCC(O)CN1CCCCC1` (stereo not given) gave a viability index of 0.36.

`CCCCCCn1c(=N)n(CC(O)COc2cccc(C)c2)c2ccccc21` (stereo not given) came in with a viability index of 0.0828.

As to `COc1ccc(-c2nc(NC(=O)CS(=O)(=O)c3ccc(F)cc3)sc2C)cc1`, the viability index was determined as 1.11.

Regarding `Oc1c2c(nc3cc(-c4ccccc4)nn13)CCCC2`, the viability index was 1.07.

`COc1ccc(Nc2cc(C)nc(NCc3ccccc3)n2)cc1` displayed a viability index of 0.487.

`Cc1ccc(Nc2nc(NCCO)c3ccccc3n2)cc1C` registered a viability index of 0.584.

Take `O=C(NC1CCCC1)c1ccc(N2CCC(NCc3cccc(C(F)(F)F)c3)CC2)cc1`: the viability index turned out to be 0.76.

Regarding `Cc1sc2ncnc(Sc3nc4ccccc4[nH]3)c2c1C`, the viability index came out at 0.0354.

Regarding `Cc1ccc(Nc2nc(N)c3ccccc3n2)cc1Cl`, the viability index was found to be 0.695.

Consider `Clc1ccc2c(N3CCCC3)ccnc2c1`, for which the viability index stood at 0.915.

Take `CCc1ccc(CNCC(O)c2ccccc2)cc1` (stereo not given): the viability index is 0.649.

Turning to `O=C(Nc1ccc(Cl)cc1C(=O)Nc1ccncc1)c1ccc(Cl)cc1Cl`, the viability index was 0.935.

The molecule `COc1ccc(C(=O)NC(c2ccc(Cl)cc2Cl)c2cc(Cl)c3cccnc3c2O)cc1` (stereo not given) returned a viability index of 0.0814.

With `CCCCNCC(O)(c1ccc(Cl)cc1)c1ccc(Cl)cc1`, the viability index came out at 0.364.

In turn, `COc1ccc(C2NCCc3c2[nH]c2ccccc32)cc1CN1CCN(c2ccc(F)cc2)CC1` (stereo not given) came in with a viability index of 0.0204.
